Data on eleven compounds can be found in PubChem BioAssay (Tox21).

Molecules are shown by their SMILES. Unmarked numbers belong to inactive results. Inconclusive results are not listed. Activity calls are given as the source filed them. The call rests on the fitted dose curve; in most records, active means well fitted curve in the direction sought with a large enough effect in the repeat runs; inconclusive means weak or mixed curves; inactive means no such curve, though single readings can be large; an effect the other way counts as inactive or inconclusive.

Test [1] in a line: Human pregnane X receptor (PXR) small molecule agonists, qHTS cell viability counter screen (AID 1346977). Further: nearly all actives have a fitted effect of over 50% in size. Further: potency means the concentration at half of the fitted maximal effect. A digest of the protocol: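 Measures live-cell protease fluorescence (CellTiter-Fluor) in PXR-Luc HepG2 cells treated 24hr with compounds at 37C. Cells had 5hr to attach before pin transfer of DMSO solutions.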
Background: qHTS replaces the single test concentration by a dilution series.

Test [2] in a line: Caspase-3/7 induction in HepG2 cells by small molecules, qHTS assay (AID 1346978). Further: nearly all actives have a fitted effect of over 15% in size. Further: potency means the concentration at half of the fitted maximal effect. The method, boiled down: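 Wild-type HepG2 cells (2,000/well) were settled 5 h at 37 C, 5% CO2, then exposed to compounds in DMSO for 17 h. Caspase-3/7 activity was read by luminescence 30 min after adding Caspase-Glo 3/7 reagent at room temperature.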
Test [3] is described as follows: Caspase-3/7 induction in CHO-K1 cells by small molecules, qHTS cell viability counter screen (AID 1346979). Further: nearly all actives have a fitted effect of over 35% in size. Further: potency means the concentration at half of the fitted maximal effect. The method, boiled down:
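In the same wells as the caspase read, viability of compound-treated wild-type CHO-K1 cells was assessed using CellTiter-Fluor, added after 16hr at 37C and measured by fluorescence following 1hr further incubation.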

The nature of test [4]: Caspase-3/7 induction in CHO-K1 cells by small molecules, qHTS assay (AID 1346980). Further: nearly all actives have a fitted effect of over 15% in size. Further: potency means the concentration at half of the fitted maximal effect. The method, boiled down: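 Wild-type cells were seeded at 1,500 per well and settled 5 hr at 37 C, 5% CO2, then exposed to DMSO-dissolved compounds for 17 hr. Caspase-Glo 3/7 reagent was added, and luminescence was read after 30min at room temperature.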
Test [5] addresses Nuclear receptor subfamily 1 group I member 2 (Homo sapiens) (UniProt O75469). Nature of the test: Human pregnane X receptor (PXR) small molecule agonists, qHTS assay (AID 1346982). Further: nearly all actives have a fitted effect of over 35% in size. Further: potency means the concentration at half of the fitted maximal effect. The method, boiled down: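 Agonist mode: luminescence from ONE-Glo after 24 h compound exposure at 37C in HepG2 cells carrying hPXR-responsive CYP3A4 luciferase, plated in charcoal-stripped serum medium 5 h beforehand.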

The target of test [6] is Cytochrome P450 2D6 (Homo sapiens) (UniProt P10635). The test can be described thus: Cytochrome P450 Family 2 Subfamily D Member 6 (CYP2D6) small molecule antagonists: luciferase reporter qHTS assay (AID 1671196). Further: series mostly up to about 120 µM; nearly all actives have a fitted effect of over 50% in size. A digest of the protocol: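 CYP2D6 activity was followed as luminescence from its luciferin product after a 1 h NADPH-driven reaction at room temperature. Enzyme-substrate mix and compound were pre-incubated for 10 min, and the signal was read 20 min after adding detection reagent.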
Background: A reporter such as luciferase makes a cellular process visible.

The target in test [7] is Cytochrome P450 2C19 (Homo sapiens) (UniProt P33261). Nature of the test: Cytochrome P450 Family 2 Subfamily C Member 19 (CYP2C19) small molecule antagonists: luciferase reporter qHTS assay (AID 1671197). Further: nearly all actives have a fitted effect of over 65% in size. Further: potency means the concentration at half of the fitted maximal effect. On activity change, negative = inhibition: series mostly up to about 120 µM. The method, boiled down:
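P450-Glo CYP2C19 screening system; proluciferin substrate; DMSO compound stocks; 10 min RT preincubation; NADPH regeneration, 1 h at 37C; luciferin detection reagent, 20 min RT; luminescence as RLU.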

The target in test [8] is Cytochrome P450 2C9 (Homo sapiens) (UniProt P11712). The test can be described thus: Cytochrome P450 Family 2 Subfamily C Member 9 (CYP2C9) small molecule antagonists: luciferase reporter qHTS assay (AID 1671198). Further: series mostly up to about 120 µM; nearly all actives have a fitted effect of over 50% in size. A digest of the protocol:
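CYP2C9 activity was measured with a P450-Glo proluciferin substrate. Enzyme–substrate mix was held with compound for 10 min at room temperature, then NADPH regeneration solution was added for 1 h at 37C. Luciferin product was read as luminescence.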

Test [9] concerns the target Voltage-gated inwardly rectifying potassium channel KCNH2 (Homo sapiens) (UniProt Q12809). The test can be described thus: Human Ether-a-go-go-Related Gene (hERG) channel small molecule antagonists: fluorescence cell-based qHTS assay (AID 1671200).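 Further: hERG-expressing U2OS cells given a thallium stimulus after FluxOR II dye loading; series mostly up to about 77 µM; nearly all actives have a fitted effect of over 50% in size.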 The method, boiled down: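 Quantitative HTS in hERG-U2OS cells: thallium entry through the channel reports activity, read as continuous 480/540 nm fluorescence over 2 min after stimulus addition.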
In general terms: Block of hERG is tested as a sign of cardiac risk.

For test [10], the target named is Cytochrome P450 3A4 (Homo sapiens) (UniProt P08684). Nature of the test: Cytochrome P450 Family 3 Subfamily A Member 4 (CYP3A4) small molecule antagonists: luciferase reporter qHTS assay (AID 1671201). The method, boiled down:
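Inhibition of CYP3A4 is measured as loss of light: the enzyme converts a proluciferin substrate to luciferin, detected luminescently. Reaction ran 1 h at room temperature with NADPH regeneration after a 10 min compound preincubation.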

In test [11] the target is Cytochrome P450 1A2 (Homo sapiens) (UniProt P05177). Nature of the test: Cytochrome P450 Family 1 Subfamily A Member 2 (CYP1A2) small molecule antagonists: luciferase reporter qHTS assay (AID 1671199). Further: nearly all actives have a fitted effect of over 50% in size. Further: potency means the concentration at half of the fitted maximal effect. On activity change, negative = inhibition: series mostly up to about 120 µM. A digest of the protocol: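 Luminescence from luciferin formed by CYP1A2 from a proluciferin substrate, read 20 min after detection reagent. Compound was pre-incubated 10 min with enzyme-substrate, and reaction started with NADPH regeneration solution for 1 h at room temperature; furafylline control.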

Test [12] is described as follows: Caspase-3/7 induction in HepG2 cells by small molecules, qHTS cell viability counter screen (AID 1346981). Further: series mostly up to about 92 µM; nearly all actives have a fitted effect of over 30% in size. The method, boiled down: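 CellTiter-Fluor fluorescence measured viability in the same wells used for Caspase-Glo 3/7. HepG2 (wild type) at 2,000 cells/well were pre-incubated 5 hr, dosed, and given reagent at 16 hr, with 1 hr further at 37C.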
On the % scale 0 is the no-effect control and ±100 the full control effect.

Sequence of Cytochrome P450 1A2 (Homo sapiens) (P05177 whole entry, looked up): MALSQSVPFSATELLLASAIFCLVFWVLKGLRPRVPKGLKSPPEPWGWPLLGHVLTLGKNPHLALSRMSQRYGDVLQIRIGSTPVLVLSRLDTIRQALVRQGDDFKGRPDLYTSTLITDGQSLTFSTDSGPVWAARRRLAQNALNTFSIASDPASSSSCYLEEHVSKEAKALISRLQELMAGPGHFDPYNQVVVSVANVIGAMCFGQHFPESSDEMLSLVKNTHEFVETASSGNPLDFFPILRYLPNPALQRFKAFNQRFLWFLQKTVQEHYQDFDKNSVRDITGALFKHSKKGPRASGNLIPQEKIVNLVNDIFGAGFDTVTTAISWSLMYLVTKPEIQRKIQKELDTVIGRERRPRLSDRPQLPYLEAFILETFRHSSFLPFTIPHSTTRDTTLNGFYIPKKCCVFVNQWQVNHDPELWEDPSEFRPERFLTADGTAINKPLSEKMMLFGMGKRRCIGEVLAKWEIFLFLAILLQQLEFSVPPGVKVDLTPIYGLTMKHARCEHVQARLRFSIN
Sequence of Voltage-gated inwardly rectifying potassium channel KCNH2 (Homo sapiens) (Q12809 whole entry, looked up): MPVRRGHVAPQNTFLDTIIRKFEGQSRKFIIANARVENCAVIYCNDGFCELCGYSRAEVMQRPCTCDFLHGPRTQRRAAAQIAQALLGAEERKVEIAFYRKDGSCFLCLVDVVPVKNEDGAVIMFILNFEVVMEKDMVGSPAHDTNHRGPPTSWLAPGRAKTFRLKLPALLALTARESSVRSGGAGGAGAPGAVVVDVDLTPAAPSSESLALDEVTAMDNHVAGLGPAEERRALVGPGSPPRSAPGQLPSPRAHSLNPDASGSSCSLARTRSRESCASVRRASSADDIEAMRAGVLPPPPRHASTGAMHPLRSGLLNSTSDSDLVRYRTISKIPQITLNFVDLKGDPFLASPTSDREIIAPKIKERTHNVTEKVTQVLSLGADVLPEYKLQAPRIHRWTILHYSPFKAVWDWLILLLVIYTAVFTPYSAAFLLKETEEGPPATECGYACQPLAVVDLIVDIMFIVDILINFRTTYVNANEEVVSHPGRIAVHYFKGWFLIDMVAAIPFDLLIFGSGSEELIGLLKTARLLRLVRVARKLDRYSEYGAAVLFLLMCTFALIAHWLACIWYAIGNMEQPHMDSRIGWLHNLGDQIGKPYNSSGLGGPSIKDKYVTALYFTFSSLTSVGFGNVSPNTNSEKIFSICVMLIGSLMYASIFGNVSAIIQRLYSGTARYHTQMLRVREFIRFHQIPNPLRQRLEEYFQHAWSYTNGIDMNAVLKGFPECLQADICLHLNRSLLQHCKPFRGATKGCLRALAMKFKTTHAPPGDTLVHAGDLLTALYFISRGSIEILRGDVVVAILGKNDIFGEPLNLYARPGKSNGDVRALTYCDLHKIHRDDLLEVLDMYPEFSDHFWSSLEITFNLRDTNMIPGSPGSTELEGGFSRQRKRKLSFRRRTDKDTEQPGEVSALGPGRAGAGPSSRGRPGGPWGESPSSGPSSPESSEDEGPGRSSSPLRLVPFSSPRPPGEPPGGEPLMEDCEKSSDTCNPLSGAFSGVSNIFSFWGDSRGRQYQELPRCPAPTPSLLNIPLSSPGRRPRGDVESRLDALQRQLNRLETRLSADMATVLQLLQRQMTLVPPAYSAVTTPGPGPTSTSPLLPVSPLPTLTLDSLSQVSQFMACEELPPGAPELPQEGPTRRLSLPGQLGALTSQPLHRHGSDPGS
Sequence of Cytochrome P450 2D6 (Homo sapiens) (P10635 whole entry, looked up): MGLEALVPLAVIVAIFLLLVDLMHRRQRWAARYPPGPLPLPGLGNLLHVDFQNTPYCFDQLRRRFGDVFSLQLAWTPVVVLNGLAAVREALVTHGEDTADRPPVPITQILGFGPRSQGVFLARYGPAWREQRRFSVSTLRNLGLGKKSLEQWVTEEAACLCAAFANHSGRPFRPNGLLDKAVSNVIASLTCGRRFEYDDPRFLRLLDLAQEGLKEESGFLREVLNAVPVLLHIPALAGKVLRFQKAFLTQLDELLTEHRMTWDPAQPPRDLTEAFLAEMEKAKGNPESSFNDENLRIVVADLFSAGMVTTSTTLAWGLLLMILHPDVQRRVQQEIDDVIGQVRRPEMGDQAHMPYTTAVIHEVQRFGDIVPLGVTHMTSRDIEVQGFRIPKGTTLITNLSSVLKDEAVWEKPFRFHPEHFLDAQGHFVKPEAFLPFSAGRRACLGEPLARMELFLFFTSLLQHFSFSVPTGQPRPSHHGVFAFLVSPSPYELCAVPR
Sequence of Cytochrome P450 2C9 (Homo sapiens) (P11712 whole entry, looked up): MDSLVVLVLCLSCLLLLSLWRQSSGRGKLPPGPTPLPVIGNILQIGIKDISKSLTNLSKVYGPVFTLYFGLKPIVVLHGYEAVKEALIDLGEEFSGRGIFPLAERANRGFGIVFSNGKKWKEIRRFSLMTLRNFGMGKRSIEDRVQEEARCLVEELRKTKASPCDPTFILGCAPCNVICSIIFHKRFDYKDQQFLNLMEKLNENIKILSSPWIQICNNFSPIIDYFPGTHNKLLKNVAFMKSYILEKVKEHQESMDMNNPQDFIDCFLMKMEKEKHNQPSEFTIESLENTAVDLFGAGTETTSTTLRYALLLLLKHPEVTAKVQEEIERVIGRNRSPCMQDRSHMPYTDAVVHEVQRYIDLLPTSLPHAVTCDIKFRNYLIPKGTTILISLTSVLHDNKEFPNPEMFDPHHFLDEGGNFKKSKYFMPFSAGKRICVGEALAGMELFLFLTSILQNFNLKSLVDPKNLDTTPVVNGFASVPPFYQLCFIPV
Sequence of Nuclear receptor subfamily 1 group I member 2 (Homo sapiens) (O75469 whole entry, looked up): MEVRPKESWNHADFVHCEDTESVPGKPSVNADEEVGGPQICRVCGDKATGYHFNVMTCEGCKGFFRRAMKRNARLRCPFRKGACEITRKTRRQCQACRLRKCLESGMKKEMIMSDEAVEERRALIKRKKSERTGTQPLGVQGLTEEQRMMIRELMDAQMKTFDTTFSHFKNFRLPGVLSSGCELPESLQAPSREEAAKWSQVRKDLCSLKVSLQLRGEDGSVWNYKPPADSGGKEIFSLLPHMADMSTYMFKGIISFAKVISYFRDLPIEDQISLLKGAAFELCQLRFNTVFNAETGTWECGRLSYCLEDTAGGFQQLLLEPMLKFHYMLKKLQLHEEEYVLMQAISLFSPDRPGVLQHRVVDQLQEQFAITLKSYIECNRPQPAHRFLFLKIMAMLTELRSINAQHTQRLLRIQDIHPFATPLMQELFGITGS
Sequence of Cytochrome P450 3A4 (Homo sapiens) (P08684 whole entry, looked up): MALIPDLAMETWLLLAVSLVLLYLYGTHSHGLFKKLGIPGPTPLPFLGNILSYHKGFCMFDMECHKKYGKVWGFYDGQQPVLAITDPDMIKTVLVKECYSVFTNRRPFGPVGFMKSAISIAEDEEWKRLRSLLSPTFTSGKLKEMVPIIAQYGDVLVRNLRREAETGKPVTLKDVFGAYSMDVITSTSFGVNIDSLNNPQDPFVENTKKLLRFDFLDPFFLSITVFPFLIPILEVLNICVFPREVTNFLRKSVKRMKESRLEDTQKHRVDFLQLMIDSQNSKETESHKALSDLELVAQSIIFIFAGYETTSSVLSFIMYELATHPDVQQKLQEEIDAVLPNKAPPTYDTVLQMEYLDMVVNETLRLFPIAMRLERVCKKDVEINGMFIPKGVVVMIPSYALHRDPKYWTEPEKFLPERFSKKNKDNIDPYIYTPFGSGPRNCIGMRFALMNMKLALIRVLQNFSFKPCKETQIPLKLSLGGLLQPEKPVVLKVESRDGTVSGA
Sequence of Cytochrome P450 2C19 (Homo sapiens) (P33261 whole entry, looked up): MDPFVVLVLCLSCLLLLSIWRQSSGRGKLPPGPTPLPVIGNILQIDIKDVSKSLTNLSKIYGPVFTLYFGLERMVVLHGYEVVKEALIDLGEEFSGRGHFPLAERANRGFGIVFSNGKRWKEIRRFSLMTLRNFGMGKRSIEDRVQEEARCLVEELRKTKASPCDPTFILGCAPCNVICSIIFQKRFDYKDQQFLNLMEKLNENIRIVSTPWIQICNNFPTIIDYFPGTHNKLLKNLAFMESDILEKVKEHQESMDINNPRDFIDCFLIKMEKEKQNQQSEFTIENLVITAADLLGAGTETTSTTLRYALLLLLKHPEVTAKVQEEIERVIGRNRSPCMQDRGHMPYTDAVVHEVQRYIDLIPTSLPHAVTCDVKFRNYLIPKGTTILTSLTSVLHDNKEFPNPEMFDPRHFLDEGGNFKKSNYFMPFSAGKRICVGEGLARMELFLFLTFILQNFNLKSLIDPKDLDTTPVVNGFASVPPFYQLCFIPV

On to `COC(=O)CS`, for which the Potency entry in [1], in test [2], in test [3], in test [4], in test [5] and in [6] was “inactive” throughout. The Potency entry in test [7], in test [8], in [9] and in test [10] was “inactive” each time.
Consider `CC(C)C[C@H](NC(=O)[C@H](CCc1ccccc1)NC(=O)CN1CCOCC1)C(=O)N[C@@H](Cc1ccccc1)C(=O)N[C@@H](CC(C)C)C(=O)[C@@]1(C)CO1`, for which the Potency is 0.075 µM (active) in test [1]; 0.266 µM (active) in [2]; 0.0944 µM (active) in [3]; 0.0473 µM (active) in test [4]; 0.0376 µM (active) in [5]. Moreover, the Potency entry in test [7], in [11] and in [9] was “inactive” throughout.
As to `CCOC(=O)C1=C(C)NC(C)=C(C(=O)OC)C1c1cccc(Cl)c1Cl` (stereo not drawn), the Potency result in test [1], in test [2], in [4], in test [12] and in test [9] was “inactive” in each case. In addition, the Potency in test [3] was 13.3 µM (active).
As for `O=Cc1c2ccccc2c(Cl)c2ccccc12`, the Potency entry in test [1], in test [2], in [4], in test [5], in test [6] and in test [7] was “inactive” in each case. Further, the Potency entry in test [9] and in test [10] was “inactive” each time. For the same compound, the Potency was 23.7 µM (active) in test [3] and 1.38 µM (active) in [11].
Turning to `N#CCc1ccc(Cl)cc1Cl`, the Potency result in test [1], in [2], in [3], in test [12], in [5] and in [6] was “inactive” each time. In addition, the Potency result in test [8], in test [9] and in [10] was “inactive” in each case. In addition, the Potency in [7] was 79.6 µM (active); in test [11] it was 22.4 µM (active).
For `CCCCCCCCN`, the Potency result in test [1], in test [2], in test [3], in test [4], in test [7] and in test [8] was “inactive” each time. In addition, the Potency result in test [11], in test [9] and in test [10] was “inactive” each time. The Potency in [5] was 27 µM (active).
In the case of `CC=C(Cl)Cl`, the Potency result in [1], in test [2], in test [3], in test [4], in [12] and in test [8] was “inactive” throughout. The Potency result in [11], in test [9] and in test [10] was “inactive” in each case.
Turning to `O=c1[nH]ncc2ccccc12`, the Potency entry in test [1], in test [2], in test [3], in test [4], in [5] and in test [6] was “inactive” each time. Also, the Potency entry in test [8], in [11], in test [9] and in test [10] was “inactive” throughout.
Turning to `CC(=O)OCC[N+](C)(C)C`, the Potency result in test [1], in test [2], in test [3], in [4], in test [5] and in test [6] was “inactive” in each case. Also, the Potency result in [8], in test [9] and in test [10] was “inactive” throughout. For the same compound, the Potency in [11] was 24.5 µM (active).
In the case of `Cc1cc(=O)c2c(O)c3c(O)cc(=O)c4c3c3c(cc(O)c1c23)C(C)(C)C=4O`, the Potency in [1] was 0.73 µM (active); in test [3], 2.59 µM (active). Besides, the caspase activation in test [2] is -2.97% [at 19 µM]. The caspase-3/7 activation in test [4] was -1.78% [at 19 µM]. The Potency result in [7] and in [11] was “inactive” each time. Moreover, in test [9], the activity change, negative = inhibition is -4.56% [at 15.8 µM].
On to `Cc1cc(O)ccc1O`, for which the Potency entry in test [1], in test [2], in [4], in test [6] and in [11] was “inactive” each time. Also, the Potency is 31 µM (active) in test [3] and 25.5 µM (active) in [7].
